# Results from PubChem BioAssay.
# For part of these data: Potency and affinity values are given separately. Active and inactive are the calls of the source.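 How the source made its calls, unless noted: active means fitted half-maximal concentration within the tested dose range, moderate curve steepness, a statistically real signal drop, and little compound fluorescence or tag-binding interference; inactive means the rest.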
# How the values were obtained:
# [1] = biological target: Cell division control protein 42 homolog (Homo sapiens) (UniProt P60953); assay: activated mutant Cdc42 GTP-binding inhibitors, dose response, biochemical, multiplex bead flow cytometry, Bodipy-FL-GTP (AID 1333)
# Sequence of Cell division control protein 42 homolog (Homo sapiens) (P60953 whole entry, looked up): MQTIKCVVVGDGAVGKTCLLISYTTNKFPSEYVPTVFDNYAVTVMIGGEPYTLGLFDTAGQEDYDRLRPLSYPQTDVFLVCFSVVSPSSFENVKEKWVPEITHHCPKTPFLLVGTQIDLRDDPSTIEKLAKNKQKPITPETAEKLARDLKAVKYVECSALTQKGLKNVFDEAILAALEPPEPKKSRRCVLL
# [2] = biological target: Cell division control protein 42 homolog (Homo sapiens) (UniProt P60953); assay: wildtype Cdc42 GTP-binding inhibitors, dose response, biochemical, multiplex bead flow cytometry, Bodipy-FL-GTP (AID 1334;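 active means fitted half-maximal concentration within the tested range, moderate curve steepness, significant signal drop, and little compound fluorescence or bead-linkage interference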); conditions: bead-based flow cytometry, Bodipy-FL-GTP binding to GST-Cdc42; at 100 µM (top of the series) unless noted
# [3] = biological target: GTPase HRas (Homo sapiens) (UniProt P01112); assay: inhibitors of GTP binding to wildtype Ras, dose response, biochemical, multiplex bead flow cytometry (AID 1335;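 active means fitted half-maximal concentration within 10 nM to 100 µM, steepness 0.5 to 2, significant signal drop, low assay interference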); conditions: bead-based flow cytometry, Bodipy-GTP binding to GST-Ras; at 100 µM (top of the series) unless noted
# Sequence of GTPase HRas (Homo sapiens) (P01112 whole entry, looked up): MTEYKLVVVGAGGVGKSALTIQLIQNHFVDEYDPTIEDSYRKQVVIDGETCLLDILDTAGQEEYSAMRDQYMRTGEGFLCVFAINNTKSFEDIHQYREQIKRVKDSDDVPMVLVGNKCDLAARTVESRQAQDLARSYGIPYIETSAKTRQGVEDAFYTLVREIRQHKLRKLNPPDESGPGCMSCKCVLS
# [4] = test system: Ras-related protein Rab-7a (dog), GTP binding; assay: Rab7 GTP binding inhibitors, potency, dose response, biochemical, wildtype, multiplex bead flow cytometry (AID 1336; call rule not given here)
# [5] = biological target: Ras-related C3 botulinum toxin substrate 1 (Homo sapiens) (UniProt P63000); assay: wildtype Rac1 GTP binding inhibitors, dose response, biochemical, multiplex bead flow cytometry (AID 1340;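 active means dose curve with midpoint inside tested range, moderate steepness, plateau gap beyond fit error, low compound glow and bead-link interference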); conditions: GST-Rac1 beads, Bodipy-FL-GTP binding; at 100 µM (top of the series) unless noted
# [6] = biological target: GTPase HRas (Homo sapiens) (UniProt P01112); assay: activated Ras mutant GTP binding inhibitors, dose response, biochemical, multiplex bead flow cytometry (AID 1341;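 active means dose-response curve with midpoint inside the tested range, moderate steepness, significant amplitude and little compound fluorescence or bead-attachment interference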;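 further: GST-tagged constitutively activated Ras mutant immobilized on beads and multiplexed with other GTPases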)
SMILES,outcome [1],"fluorescence, percent of control (lower = inhibition) [2] [%]","GTP binding, percent of control [3]",outcome [4],"GTP binding signal, raw median fluorescence (lower = inhibition) (MCF (arbitrary fluorescence units)) [5]",outcome [6]
O=C(Cn1cnc2cc([N+](=O)[O-])ccc2c1=O)NCc1ccc(Cl)cc1,inactive,34.9,82.3%,inactive,192,inactive
CSc1nc2ccc(NS(=O)(=O)c3c(Cl)cccc3Cl)cc2s1,inactive,31.2,77.9%,inactive,245,inactive
CC1CN(C(=O)c2cccc(S(=O)(=O)Nc3cc(Cl)ccc3Cl)c2)CC(C)O1 (stereo not drawn),inactive,26.5,65.8%,inactive,168,inactive
Cn1nnnc1SCc1ccc(C(=O)Nc2nccs2)cc1,inactive,36.8,47.9%,inactive,126,inactive
Cc1cccc(C)c1CCNc1ncccc1C(=O)O,inactive,76.7,245%,inactive,67.9,inactive
O=C1c2oc3ccc(Br)cc3c(=O)c2C(c2cccc(F)c2)N1CCO (stereo not drawn),inactive,36.4,81.2%,inactive,276,inactive
Cc1nn2c(-c3cccc(NC(=O)c4ccco4)c3)nnc2c2ccccc12,inactive,37.4,51% [at 33.3 µM],inactive,136,inactive
COc1ccc(/C=C(/C#N)C(=O)Nc2ccc(O)cc2)cc1C(=O)O,inactive,29.4,74.4%,inactive,177,inactive
C=CCN1C(=O)/C(=C/c2ccc(N(C)C)cc2)S/C1=N\c1nnc(CC)s1,inactive,74.8,90.2%,inactive,231,inactive
O=C(O)c1cc(-c2ccc(/C=C3\NC(=O)N(c4ccc(Cl)cc4)C3=O)o2)ccc1Cl,inactive,25.6,66.3%,inactive,160,inactive
Cc1cc(NC(=O)c2cccc(C(=O)Nc3cc(C)on3)n2)no1,inactive,40,86.3%,inactive,296,inactive
CCOc1ccc2nc(NC(=O)CSc3nc(-c4ccccc4)c(C#N)c(=O)[nH]3)sc2c1,inactive,25.1,70%,inactive,240,inactive
O=C(Nc1nccs1)c1ccc(-c2cccc([N+](=O)[O-])c2)o1,inactive,31.6,72.4%,inactive,181,inactive
Fc1cccc(Nc2ncnc3[nH]ncc23)c1,inactive,30.9,72.3%,inactive,177,inactive
CCN(CC)S(=O)(=O)c1ccc2oc(C(=O)N3CCc4ccccc4C3)c(C)c2c1,inactive,59.3,78%,inactive,0,inactive
O=C(O)CC/C(=C\c1ccccc1[N+](=O)[O-])c1nc2ccccc2s1,inactive,30.2,81.6%,inactive,248,inactive
Cc1nn2c(N)csc2nc1=O,inactive,56.9,67.8%,inactive,94.3,inactive
O=C(C[n+]1cccc(CNC(=O)c2ccc(OC(F)F)cc2)c1)Nc1ccccc1Cl,inactive,51.9,60.5%,inactive,203,inactive
Cc1cccc(OCCn2c(SCCC(=O)O)nc3ccccc32)c1,inactive,58,85.4%,inactive,28.9,inactive
COc1ccc(S(=O)(=O)Cc2ccc(C(=O)N3CCN(c4cc(Cl)ccc4C)CC3)o2)cc1,inactive,35.1,57.4%,inactive,148,inactive
N#C/C(=C(/O)COc1ccc(Br)cc1)c1nnc2n1CCCCC2,inactive,29.2,79.2%,inactive,262,inactive
CCN1/C(=C\C=C2\C(=O)N(c3ccccc3)C(=S)N2C)Sc2ccccc21,inactive,35.1,73.9%,inactive,189,inactive
Cc1cc(-c2n[nH]c(=S)n2/N=C/c2cc([N+](=O)[O-])ccc2Cl)n[nH]1,inactive,40.4,54.8%,inactive,105,inactive
O=C(Nc1cnn(C23CC4CC(CC(C4)C2)C3)c1)c1cnn2cccnc12,inactive,41.2,94.2%,inactive,324,inactive
O=S(=O)(Nc1cc(Sc2ncn[nH]2)c(O)c2ccccc12)c1ccccc1,inactive,31.4,71.9%,inactive,155,inactive
N#Cc1ccc2ccn(CC(=O)N3CCCc4ccccc43)c2c1,inactive,40,89.5%,inactive,351,inactive
Cc1ccc(OCCn2c(SCC(=O)O)nc3ccccc32)cc1,inactive,59,86.2%,inactive,35.2,inactive
Cc1ccc(C)c(OCc2ccc(C(=O)O)o2)c1,inactive,63.2,87.7%,inactive,39.9,inactive
